Experimental data: PubChem BioAssay (EPA / NIEHS)
Calls of active or inactive are those of the source. How the source made its calls: active means hit-call score of the fitted dose curve at least 0.9, where 1 is the maximum; inactive means score below 0.9.

These compounds were tested on Heat shock 70 kDa protein 1 (HSPA1A), gene 3303 (assay: LTEA_HepaRG_HSPA1A: Life Technologies and Expression Analysis (LTEA) Assay for Heat shock 70 kDa protein 1 (HSPA1A) using HepaRG (AID 2283502)). Conditions: mRNA level, 48 h; actives raise or lower the signal.
Method: LTEA_HepaRG is a cell based, multiplexed-readout assay that uses HepaRG, a human liver cell line, with measurements taken at 48 hours after chemical dosing on a 96-well plate.LTEA_HepaRG_HSPA1A is one of 102 assay component(s) measured in the LTEA HepaRG cell culture assay. It is a marker of Oxidative Stress.Data from the assay component LTEA_HepaRG_HSPA1A was analyzed into 1 endpoint. This assay endpoint, LTEA_HepaRG_HSPA1A, was analyzed with bidirectional fitting relative to DMSO as the negative control and baseline of activity. Using a type of inducible reporter, measures of mRNA induction for gain or loss-of-signal activity can be used to understand regulation of transcription factor activity. To generalize the intended target to other relatable targets, this assay endpoint is annotated to the dna binding intended target family, where the subfamily is heat shock protein.
A total of 1060 chemcials from the ToxCast library were tested in eight-point concentration-response experiments. Cell culture and cytotoxicity assays were conducted at Thermo Fisher Scientific's Custom Services facility (Madison, WI). A single lot of human HepaRG cells (Thermo Fisher Scientific, Frederick, MD) was used for the cell culture experiments. 96-well format collagen type I coated plates of human HepaRG cells were prepared using established methods. Briefly, cryopreserved HepaRG cells were thawed, plated at a density of approximately 100,000 cells/well in HepaRG Thaw, Plate, and General Purpose media (HPRG770, Thermo Fisher Scientific), and incubated for 48 hours. 0.5% DMSO was selected as vehicle control to balance the requisite need of DMSO in HepaRG cultures to maintain differentiation (for example, baseline metabolism, proportions of hepatocytes vs. cholangiocytes), while enabling further hepatic receptor pathway activation (for example, PXR and CAR) in response to chemical exposure. 48 hours after plating, the culture medium was replaced with HepaRG Serum-Free Incudtion Media. Cells were exposed to each test chemical in duplicate and maintained in CO2 incubators for another 48 hours. Chemical plates were thawed to room temperature and 200x concentrations of treatment groups were prepared. 8-point conentration-reponse curves were made with the highest exposure at 100 uM, followed by half-log dilutions, all in 0.5% DMSO. Each test plate contained variouse controls, induction positive controls (1mM phenobarbital), cytotoxicity positive controls ([…] aflatoxin B1), vehicle controls (0.5% DMSO), and total lysis controls (0.5% DMSO). Cell morphology images were taken using an Essen IncuCyte FLR automated microscope, with six 96-well plates imaged in about 24 minutes. Images were captured and exported and JPEG files. Spent culture media was transfered to black-well plates for the LDH assay, and remaining media was sorted at -80 C for later use. Cells were treated with RLT buffer and frozen until shipped for gene expression analysis. Total RNA was isolated from the cell suspension in 75 uL of Buffer RLT (Qiagen, Germantown, MD 20874) by Quintiles/Expression Analysis (Durham, NC) using a custom isolation procedure. Total RNA from each plate well was transferred to a preamplification plate. Fluidigm's 96.96 Dynamic ArrayTM (Fluidigm, Amsterdam, the Netherlands) technology was used for gene expression analyses by quantitative reverse transcription polymerase chain reaction (qRT-PCR, performed by Quintiles/Expression Analysis, Durham, NC)89. Standard TaqManTM Assays (Applied Biosystems/ThermoFisher Scientific, Foster City, CA) were used to assess the expression of 93 genes selected based on their selectivity and sensitivity to important hepatic receptors known to be modulated by environmental chemicals; importance in human hepatocyte functionality; and hepatotoxicity. […]
With `CCOC(=O)C(C)(C)Oc1ccc(Cl)cc1` the outcome was “inactive”. For `C[C@]12C=CC(=O)C=C1CC[C@@H]1[C@@H]2C(=O)C[C@@]2(C)[C@H]1CC[C@]2(O)C(=O)CO`, the outcome was “inactive”. For `CCCc1cc(=O)[nH]c(=S)[nH]1`, the outcome was “inactive”. In the case of `Cc1ccc(Cl)cc1`, the outcome is reported as “inactive”. For `CC(C)(C)c1cc(O)c(C(C)(C)C)cc1O`, the outcome was “inactive”. `CCc1c(C(=O)NN2CCCCC2)nn(-c2ccc(Cl)cc2Cl)c1-c1ccc(Br)cc1` was tested, and the AC50 was 86.3 µM (active). In the case of `CNCc1cc(F)ccc1Oc1ccc(Cl)c(Cl)c1`, the AC50 is reported as 78.4 µM (active). In the case of `Cc1cccc(Nc2cc(Cl)nc(SCC(=O)O)n2)c1C`, the outcome is reported as “inactive”. For `O=C(O)Cc1ccccc1Nc1c(Cl)cccc1Cl`, the outcome was “inactive”. `CCOc1ccc2c(c1)C(C)=CC(C)(C)N2` was tested, and the outcome was “inactive”. In the case of `C1CCC(SSC2CCCCC2)CC1`, the outcome is reported as “inactive”. For `CCCCCCCCCCO`, the outcome was “inactive”. In the case of `CN1CCN(Cc2cc(-c3ccc4[nH]c(=O)oc4c3)co2)[C@@H](c2ccc(F)cc2)C1`, the outcome is reported as “inactive”. In the case of `NC(=O)Cn1c(=O)cc(CCN2CCN(c3nccc4sccc34)CC2)c2ccc(F)cc21`, the AC50 is reported as 21.9 µM (active). With `C=CCOC(=O)c1ccccc1C(=O)OCC=C` the outcome was “inactive”. For `NCCO`, the outcome was “inactive”. `Oc1ccc2c(c1)OC[C@@H](N1CCC(O)(c3ccc(F)cc3)CC1)[C@H]2O` was tested, and the outcome was “inactive”. For `Nc1nc(N)c2nc(CNc3ccc(C(=O)N[C@@H](CCC(=O)O)C(=O)O)cc3)cnc2n1`, the outcome was “inactive”. In the case of `COCCOC[C@H](CC1(C(=O)NC2CCC(C(=O)O)CC2)CCCC1)C(=O)Oc1ccc2c(c1)CCC2` (stereo not given in full), the outcome is reported as “inactive”. For `Cc1oc(-c2ccccc2)nc1CCOc1cccc2c1ccn2CCC(=O)O`, the outcome was “inactive”. `CCCCCCCCCCCCCCCC` was tested, and the outcome was “inactive”. With `Cc1ccc(C)c(O)c1C` the outcome was “inactive”. `CNC(=O)[C@H]1O[C@@H](n2cnc3c(NCc4cc(Cl)ccc4OCc4cc(C)no4)ncnc32)[C@H](O)[C@@H]1N` was tested, and the outcome was “inactive”. For `FC(F)(F)C(F)(F)C(F)(F)C(F)(F)C(F)(F)C(F)(F)CCI`, the outcome was “inactive”. In the case of `CC1(C)CC(N=C=O)CC(C)(CN=C=O)C1` (stereo not given), the outcome is reported as “inactive”. With `COc1cc(C=O)ccc1O` the outcome was “inactive”. For `c1cc(-c2ccncc2)ccn1`, the outcome was “inactive”. For `Clc1cc(Cl)c(Cl)cc1Cl`, the outcome was “inactive”. In the case of `Nc1ccc(S(=O)(=O)c2ccc(N)cc2)cc1`, the outcome is reported as “inactive”. With `Cc1nc(-c2ccc3c(c2)CCN(CCC2CCC(NC(=O)/C=C/c4ccc(F)cc4)CC2)CC3)no1` (stereo not given) the outcome was “inactive”. With `OC[C@@H](O)[C@@H](O)[C@H](O)[C@H](O)CO` the outcome was “inactive”. `O=c1c(O)c(-c2ccc(O)c(O)c2)oc2cc(O)cc(O)c12` was tested, and the outcome was “inactive”. `Cc1nc(C)nc(N2C[C@@H](C)N(c3ccnc([C@@H](C)O)n3)[C@@H](C)C2)n1` was tested, and the outcome was “inactive”. With `Cc1ccccc1Cl` the outcome was “inactive”. With `CC=Cc1ccc(O)c(OC)c1` the outcome was “inactive”. With `CC(CO)OC(C)CO` (stereo not given) (tested in a mixture with another compound) the outcome was “inactive”. For `CN[C@H]1CC[C@@H](c2ccc(Cl)c(Cl)c2)c2ccc(S(N)(=O)=O)cc21`, the AC50 was 72.1 µM (active). `Nc1ccccc1N` was tested, and the AC50 was 50 µM (active). For `CC(=O)OCCOCCOCCOC(C)=O`, the outcome was “inactive”. In the case of `CCOC(=O)CCC(=O)OCC`, the AC50 is reported as 88.6 µM (active).
